Drawing on PubChem BioAssay (NCATS), this text covers Potency for 40 compounds.

Results filed as inconclusive are left out. Calls of active or inactive are those of the source. Unless noted, calls come from the whole dose curve; as a rule, active = well fitted curve in the direction sought with a large enough effect; inconclusive = small, poorly fitted or top-dose-only effect, or another doubt; inactive = no such curve, though single readings can be large; an effect the other way counts as inactive or inconclusive.

For test [1], the target named is Peptidyl-prolyl cis-trans isomerase NIMA-interacting 1 (Homo sapiens) (UniProt Q13526). Briefly: qHTS Validation Assay to Find Inhibitors of Pin1 (AID 504536; active = well fitted inhibition curve with a large enough effect in the polarisation, with a control signal flat, not every such curve was filed as active; the % refers to the polarisation; note: potency is the fitted concentration of half-maximal effect). In short, it runs like this: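 Fluorescence polarization competition: compounds (titration) displace HiFluor-488-labeled Pin1-1b peptide from Pin1 (0.3 uM final) in pH 7.5 HEPES buffer with DTT, 10 min at room temperature; %Activity normalized to no-enzyme wells, curves fitted.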
Sequence of Peptidyl-prolyl cis-trans isomerase NIMA-interacting 1 (Homo sapiens) (Q13526 whole entry, looked up): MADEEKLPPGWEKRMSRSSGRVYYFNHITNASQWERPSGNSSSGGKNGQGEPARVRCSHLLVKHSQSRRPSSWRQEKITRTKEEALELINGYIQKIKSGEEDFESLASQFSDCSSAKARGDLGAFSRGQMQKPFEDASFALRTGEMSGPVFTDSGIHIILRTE
In general terms: qHTS replaces the single test concentration by a dilution series.

The target of test [2] is Phosphoglycerate kinase, glycosomal (Trypanosoma brucei brucei) (UniProt P07378). Briefly: qHTS Validation Assay to Find Inhibitors of Phosphoglycerate Kinase (AID 504547). Note: potency is the fitted concentration of half-maximal effect. In short, it runs like this:
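Substrate/PGK mix plus compound; reaction started with GAPDH (100nM final) to form 1,3-BPG; 60 min RT; Kinase-Glo Plus 10 min; luminescence. TEA 100mM pH 7.6, MgCl2 5mM, Tween-20 0.01%.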

The target of test [3] is phosphoglycerate mutase (Leishmania major) (UniProt Q4Q090). Briefly: qHTS Validation Assay to Find Inhibitors of Phosphoglycerate Mutase (AID 504548).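 Note: end-point luminescence from Kinase-GloPlus after the PGAM reaction; series mostly up to about 58 µM.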 The settings on record: Potency: inhibition qHTS. In short, it runs like this:
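Inhibition of L. major PGAM was assessed by Kinase-GloPlus luminescence following a 45-minute room-temperature reaction with enzyme at 1.25nM final.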

The target of test [4] is Ubiquitin carboxyl-terminal hydrolase 1 (Homo sapiens) (UniProt O94782). Briefly: Inhibitors of USP1/UAF1: Pilot qHTS (AID 504865). Note: nearly all actives have a fitted effect of over 35% in size. Note: potency is the fitted concentration of half-maximal effect. In short, it runs like this:
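USP1/UAF1 complex (1nM) preincubated with compound 15 min at room temperature, then Ub-Rho substrate (150nM final) added. Fluorescence read kinetically at 480/540 nm, 6 reads every 60 seconds. Buffer: 50mM HEPES pH 7.8, 0.5mM EDTA, 0.1 mg/ml BSA, 1mM TCEP, 0.01% Tween-20.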

The nature of test [5]: qHTS for Inhibitors of ATXN expression: Validation of Cytotoxic Assay (AID 588349).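 Note: cells exposed to compound for 72 hr.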 In short, it runs like this: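 HEK293, compound dose series, 72 hr / 37 degrees C; viability via CellTiter Glo (intracellular ATP).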
Test [6] in a line: qHTS for Inhibitors of ATXN expression: Validation (AID 588378). Note: series mostly up to about 57 µM; nearly all actives have a fitted effect of over 75% in size. In short, it runs like this:
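Luminescence from an ATXN2-FFLuc reporter in HEK293 cells served as read-out after 24 h compound treatment at 37 degrees C; CellTiter-Fluor fluorescence was recorded first to assess viability.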

Sequence of phosphoglycerate mutase (Leishmania major) (Q4Q090 1-553): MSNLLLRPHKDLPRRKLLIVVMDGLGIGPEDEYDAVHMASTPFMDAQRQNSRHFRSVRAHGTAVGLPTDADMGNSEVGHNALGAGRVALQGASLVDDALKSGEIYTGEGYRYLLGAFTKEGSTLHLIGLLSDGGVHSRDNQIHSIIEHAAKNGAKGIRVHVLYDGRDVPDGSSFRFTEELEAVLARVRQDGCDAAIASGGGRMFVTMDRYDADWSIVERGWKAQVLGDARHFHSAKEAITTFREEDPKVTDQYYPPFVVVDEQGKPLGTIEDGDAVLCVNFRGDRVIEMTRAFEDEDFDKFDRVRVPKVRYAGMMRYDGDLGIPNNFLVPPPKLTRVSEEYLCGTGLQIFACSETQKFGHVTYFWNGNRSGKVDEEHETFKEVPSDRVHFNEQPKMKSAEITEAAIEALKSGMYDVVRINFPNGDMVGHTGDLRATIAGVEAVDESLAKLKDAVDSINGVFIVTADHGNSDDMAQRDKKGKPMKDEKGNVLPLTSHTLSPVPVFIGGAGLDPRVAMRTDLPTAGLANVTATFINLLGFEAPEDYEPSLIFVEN
Sequence of Phosphoglycerate kinase, glycosomal (Trypanosoma brucei brucei) (P07378 whole entry, looked up): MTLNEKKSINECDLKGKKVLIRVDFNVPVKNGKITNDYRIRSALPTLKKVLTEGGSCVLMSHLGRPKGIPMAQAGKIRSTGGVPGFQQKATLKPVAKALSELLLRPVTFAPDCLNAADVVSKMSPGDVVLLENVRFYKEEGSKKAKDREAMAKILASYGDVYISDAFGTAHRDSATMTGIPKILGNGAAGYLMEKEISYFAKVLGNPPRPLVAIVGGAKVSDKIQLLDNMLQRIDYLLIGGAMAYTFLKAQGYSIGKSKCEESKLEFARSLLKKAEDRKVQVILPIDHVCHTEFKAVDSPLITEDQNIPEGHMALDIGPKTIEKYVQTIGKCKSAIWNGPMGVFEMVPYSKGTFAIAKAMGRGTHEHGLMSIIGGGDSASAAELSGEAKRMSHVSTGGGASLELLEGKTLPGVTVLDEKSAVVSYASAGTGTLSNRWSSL
Sequence of Ubiquitin carboxyl-terminal hydrolase 1 (Homo sapiens) (O94782 whole entry, looked up): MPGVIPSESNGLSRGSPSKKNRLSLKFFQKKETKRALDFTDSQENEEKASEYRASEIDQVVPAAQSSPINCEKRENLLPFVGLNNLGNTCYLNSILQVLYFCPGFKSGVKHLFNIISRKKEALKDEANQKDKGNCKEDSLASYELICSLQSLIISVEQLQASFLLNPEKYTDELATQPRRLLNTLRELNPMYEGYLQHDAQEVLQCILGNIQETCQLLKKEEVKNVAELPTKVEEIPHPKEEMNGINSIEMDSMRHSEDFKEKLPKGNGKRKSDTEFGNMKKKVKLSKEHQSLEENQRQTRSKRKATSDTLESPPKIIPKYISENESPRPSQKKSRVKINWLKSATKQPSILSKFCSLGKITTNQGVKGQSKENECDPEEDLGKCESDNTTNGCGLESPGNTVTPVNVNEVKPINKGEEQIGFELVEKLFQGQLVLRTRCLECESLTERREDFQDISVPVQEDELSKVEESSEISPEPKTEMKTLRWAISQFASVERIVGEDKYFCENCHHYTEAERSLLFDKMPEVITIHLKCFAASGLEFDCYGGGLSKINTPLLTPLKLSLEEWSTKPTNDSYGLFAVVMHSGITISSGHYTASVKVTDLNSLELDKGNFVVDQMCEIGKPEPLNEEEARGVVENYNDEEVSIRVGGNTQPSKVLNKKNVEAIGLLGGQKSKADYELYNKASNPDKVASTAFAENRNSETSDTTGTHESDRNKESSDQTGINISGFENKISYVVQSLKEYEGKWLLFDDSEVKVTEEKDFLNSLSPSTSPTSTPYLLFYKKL

`CC(C)(C)c1ccc(S(=O)(=O)/C=C/C#N)cc1`: the Potency result in test [1], in test [2], in test [3] and in test [4] was “inactive” in each case.
Regarding `CSc1ccccc1N1CCN(CCCCCC(=O)NC2CCCc3ccccc32)CC1` (stereo unspecified), the Potency result in test [1], in test [2], in test [3] and in test [4] was “inactive” each time.
For the compound `CC12C(=O)OC(=O)C1(C)C1CCC2O1` (stereo unspecified), the Potency result in test [1], in test [2], in test [3] and in test [4] was “inactive” in each case.
With `COc1cc2nc(N3CCN(C(=O)OCc4ccccc4)C(C(=O)NC(C)(C)C)C3)nc(N)c2cc1OC` (stereo unspecified), the Potency entry in test [1], in test [2], in test [3] and in test [4] was “inactive” throughout.
Regarding `Clc1ccc(N2CCN(Cc3c[nH]c4ncccc34)CC2)cc1`, the Potency result in test [1], in test [2] and in test [3] was “inactive” throughout. In test [4], the Potency was 50.1 µM (active).
In the case of `Oc1cc(O)cc(/C=C/c2ccc(O)c(O)c2)c1`, the Potency result in test [1], in test [3] and in test [4] was “inactive” each time. For the same compound, the Potency in test [2] is 23.9 µM (active).
For `C=C[C@H]1CN2CC[C@@H]1C[C@@H]2[C@@H](O)c1ccnc2ccc(OC)cc12`, the Potency entry in test [1], in test [2] and in test [3] was “inactive” each time.
Take `COc1ccc2c(c1)CCC1C2CC[C@@]2(C)C1CC[C@@H]2NCCCCCCN1C(=O)CCC1=O` (stereo partly specified): the Potency entry in test [1], in test [2], in test [3] and in test [4] was “inactive” in each case.
For `NO`, the Potency entry in test [1], in test [2], in test [3], in test [4] and in test [5] was “inactive” throughout.
With `Clc1ccc(N2CCN(Cc3cc4ccccn4n3)CC2)cc1`, the Potency entry in test [1], in test [2], in test [3], in test [4] and in test [5] was “inactive” each time.
For `O=Nc1ccc2oc(=O)ccc2c1`, the Potency entry in test [1], in test [2] and in test [3] was “inactive” each time.
In the case of `CC(C)ON([C@@H](C(=O)NO)C(C)C)S(=O)(=O)c1ccc(-c2ccccc2)cc1`, the Potency entry in test [1], in test [2] and in test [3] was “inactive” each time.
`CN(C)C(N)=NCCC[C@H](N)C(=O)O`: the Potency entry in test [1], in test [2], in test [3] and in test [4] was “inactive” each time.
For `N=c1ccn2c(n1)O[C@H]1[C@H](O)[C@@H](CO)O[C@H]12`, the Potency entry in test [1], in test [2], in test [3] and in test [4] was “inactive” each time.
Consider `C=C[C@@H]1CN2CC[C@@H]1C[C@H]2[C@H](O)c1ccnc2ccc(OC)cc12`, for which the Potency result in test [1], in test [2] and in test [3] was “inactive” throughout.
Regarding `CC(=O)/C=C1\C(=O)N(C)c2ccccc21`, the Potency entry in test [1], in test [2], in test [3] and in test [4] was “inactive” each time.
For the compound `Brc1c(Br)c(Br)c2n[nH]nc2c1Br`, the Potency entry in test [1], in test [2] and in test [3] was “inactive” each time.
`CN1CCc2cc(O)c(O)cc2C(c2ccccc2)C1` (stereo unspecified): the Potency result in test [1], in test [2], in test [3] and in test [4] was “inactive” in each case.
As to `Cn1ncc(S(=O)(=O)Cc2ccccc2)c(Br)c1=O`, the Potency entry in test [1], in test [2] and in test [3] was “inactive” each time. Moreover, in test [4], the Potency is 12.6 µM (active).
In the case of `OCC1O[C@H]([S-])[C@H](O)[C@@H](O)[C@@H]1O.[Au+]` (stereo partly specified), the Potency in test [1] is 4.26 µM (active); in test [2] it was 8.49 µM (active). Also, the Potency result in test [3] and in test [4] was “inactive” each time.
In the case of `O=C1NC(=O)/C(=C/c2ccc3nccnc3c2)S1`, the Potency result in test [1], in test [2] and in test [3] was “inactive” each time.
Turning to `Nc1nc(Nc2ccccc2)nc2c1ncn2[C@@H]1O[C@H](CO)[C@@H](O)[C@H]1O`, the Potency result in test [1], in test [2], in test [3], in test [4] and in test [5] was “inactive” each time.
For `CN1CCc2cccc3c2C1Cc1ccc(O)c(O)c1-3` (stereo unspecified), the Potency result in test [1], in test [2], in test [3] and in test [4] was “inactive” each time.
As for `Cc1nc2sccn2c(=O)c1CCN1CCC(=C(c2ccccc2)c2ccc(F)cc2)CC1`, the Potency result in test [1], in test [2] and in test [3] was “inactive” in each case.
As to `NC(N)=NC(=O)c1nc(Cl)c(N2CCCCCC2)nc1N`, the Potency result in test [1], in test [2], in test [3] and in test [4] was “inactive” throughout.
As to `CN(C)c1nc(N)c(C(=O)N=C(N)N)nc1Cl`, the Potency result in test [1], in test [2], in test [3] and in test [4] was “inactive” in each case.
Take `CC[C@@H](C)[C@H]1O[C@]2(CC[C@H]1C)C[C@@H]1C[C@@H](CC=C(C)[C@@H](O[C@H]3C[C@H](OC)[C@@H](O[C@H]4C[C@H](OC)[C@@H](O)[C@H](C)O4)[C@H](C)O3)[C@@H](C)C=CC=C3CO[C@@H]4[C@H](O)C(C)=C[C@@H](C(=O)O1)[C@]34O)O2`: the Potency entry in test [1], in test [2] and in test [3] was “inactive” throughout.
In the case of `O=C(O)c1cc(=O)c2c(Cl)cc(Cl)cc2[nH]1`, the Potency entry in test [1], in test [2], in test [3] and in test [4] was “inactive” each time.
In the case of `CCCCCCCCCCCCCCCC(=O)NCC(COP(=O)([O-])OCC[N+](C)(C)C)OCC` (stereo unspecified), the Potency result in test [1], in test [2] and in test [3] was “inactive” in each case. Also, in test [4], the Potency is 79.4 µM (active).
`CNCC[C@H](Oc1ccc(C(F)(F)F)cc1)c1ccccc1`: the Potency entry in test [1], in test [2], in test [3] and in test [4] was “inactive” in each case.
As to `Cn1c(=O)c2[nH]c(-c3ccccc3)nc2n(C)c1=O`, the Potency result in test [1], in test [2], in test [3] and in test [4] was “inactive” in each case.
Take `Oc1ccc(C2CNCc3sccc32)cc1O` (stereo unspecified): the Potency result in test [1], in test [2], in test [3] and in test [4] was “inactive” each time.
As to `O=C(c1ccc(OCCCc2cnc[nH]2)cc1)C1CC1`, the Potency result in test [1], in test [2], in test [3] and in test [4] was “inactive” in each case.
As for `NC[C@H]1O[C@@H](n2cnc3c(N)ncnc32)[C@H](O)[C@@H]1O`, the Potency entry in test [1], in test [2], in test [3] and in test [4] was “inactive” in each case.
`S=C(S)OC1CC2CC1C1CCCC21` (stereo unspecified): the Potency entry in test [1], in test [2], in test [3] and in test [4] was “inactive” in each case.
For `CCCCCCCCCCCCCCCCCCNC(=O)OCC(COP(=O)([O-])OCC[n+]1ccsc1)OC` (stereo unspecified), the Potency entry in test [1], in test [2] and in test [3] was “inactive” in each case.
Consider `COc1cc2c(CCNC(C)=O)c[nH]c2cc1Cl`, for which the Potency entry in test [1], in test [2], in test [3], in test [4], in test [5] and in test [6] was “inactive” throughout.
As to `OC[C@H]1O[C@@H](n2cnc3c(NC4CCCCC4)ncnc32)[C@H](O)[C@@H]1O`, the Potency entry in test [1], in test [2], in test [3], in test [4], in test [5] and in test [6] was “inactive” throughout.
As for `CNc1ncnc2c1ncn2[C@@H]1O[C@H](CO)[C@@H](O)[C@H]1O`, the Potency result in test [1], in test [2], in test [3], in test [4], in test [5] and in test [6] was “inactive” each time.
Turning to `C[N+]1(C)C2CC(OC(=O)[C@H](CO)c3ccccc3)CC1C1OC12` (stereo partly specified), the Potency result in test [1], in test [2], in test [3], in test [4] and in test [5] was “inactive” in each case.
